Rows were chosen to be rich in hits. Some 2.6% of all compounds tested hit in one or more screens of this group.
TGFb inhibitor: qHTS for Inhibitors of TGF-b | actives 1.2% (n = 410,000) | AID 588855, 2011 | Potency, µM (series often up to 46.1 µM), inactives show at the highest dose activity, negative = inhibition, most hits filed as inhibitors | HepG2 CAGA-GFP TGF-b/SMAD3 reporter, GFP fluorescence, 18 h; TGF-beta stimulated, 500 pg/mL final; note: potency is the fitted concentration of half-maximal effect; % is set by controls: 0 for no effect and ±100 for the full control effect; nearly all actives have a fitted effect of over 65% in size
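Per well, imaged GFP fluorescence of HEPG2 CAGA-GFP cells gives the signal; cells get compound, then TGF-beta (500 pg/mL final), 18 h at 37 degrees C; %Activity versus -TGF-beta and +DMSO controls.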
uPA generation: qHTS for Inhibitors of Cell Surface uPA Generation. cell surface uPA generation assay, qHTS. Potency, µM (highest dose often 38.3 µM), inactives show at the top dose activity change, negative = inhibition, usual class: inhibitors. actives 0.31% (n = 330,000). AID 540303, 2011; active = well fitted inhibition curve with a large enough effect; inconclusive = small, poorly fitted or top-dose-only effect; inactive = no such curve, though single readings can be large or run the other way; tested in mouse RAW 264.7 cells; note: potency is the fitted concentration of half-maximal effect; % is set by controls: 0 for no effect and ±100 for the full control effect; nearly all actives have a fitted effect of over 55% in size
HepG2 tox-1: qHTS for Inhibitors of TGF-b: Cytotox Counterscreen. actives 0.76% (n = 410,000). HepG2 CAGA-GFP viability, ATP luminescence, 18 h. Potency, µM (highest dose often 46.1 µM), for the others: top-dose activity change, negative = cytotoxicity, most hits filed as cytotoxic; note: potency is the fitted concentration of half-maximal effect
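HepG2 CAGA-GFP cells (1000/well, DMEM with 1% FBS) received compound, then TGF-beta at 500 pg/mL final, and were incubated 18 hours at 37 degrees C. Viability was read by CellTiter-Glo luminescence. Media-only wells were set as complete cell-killing and DMSO as no toxicity.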
ATXN viability: Viability Counterscreen for Primary qHTS for Inhibitors of ATXN expression; actives 0.49% (n = 400,000); S2 cells (HEK-293 line with an ATXN2-luciferase reporter) viability, CellTiter-Fluor protease fluorescence, 24 h; Potency, µM (series often up to 56.7 µM), actives largely listed as cytotoxic; note: potency is the fitted concentration of half-maximal effect; nearly all actives have a fitted effect of over 40% in size
Giardia kill: Small Molecules that selectively kill Giardia lamblia: qHTS; Giardia lamblia trophozoite viability; activity change, % at 7.66 µM, hits read low; actives 0.15% (n = 340,000); AID 540267, 2011; in the data active = activity change below about -80%; inconclusive = between about -30% and that limit;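 note: parasites exposed to compound for two days anaerobically before the ATP read; % is set by controls: 0 for no effect and ±100 for the full control effect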
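Giardia lamblia trophozoites (100 cells/well) were incubated with compounds for 48 h at 37 deg C under anaerobic conditions. Viability was read as ATP content by one-step luminescence after 15-30 min at room temperature.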
ATXN2 expr inh: Primary qHTS for Inhibitors of ATXN expression; HEK-293 ATXN2-luciferase reporter, luminescence, 24 h; Potency, µM (titrated, usually from 57 µM), without a hit: at the highest dose activity change, negative = inhibition, hits mostly inhibitors; actives 0.72% (n = 360,000); AID 1745845, 2022; note: potency is the fitted concentration of half-maximal effect; % is set by controls: 0 for no effect and ±100 for the full control effect; nearly all actives have a fitted effect of over 55% in size
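qHTS (up to 57 uM final) was run with 24 h compound exposure of reporter cells at 37 °C. Each well was multiplexed: SteadyGlo luminescence measured ATXN2-luciferase expression after a fluorogenic Gly-Phe-AFC viability readout (25 uM final).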
TGFb confirm: qHTS for Inhibitors of TGF-b: Confirmation of Cherry Picks. actives 63% (n = 1,600). Potency, µM (series often up to 46.1 µM), for the others: top-dose activity, negative = inhibition, usual class: inhibitors. AID 720534, 2013. shares compounds with TGFb inhibitor. HepG2 CAGA-GFP TGF-b reporter, GFP fluorescence, 18 h; cells stimulated with TGF-beta, 500 pg/mL; note: potency is the fitted concentration of half-maximal effect; % is set by controls: 0 for no effect and ±100 for the full control effect; nearly all actives have a fitted effect of over 65% in size
HepG2 tox-2: qHTS for Inhibitors of TGF-b: Cytotox Counterscreen for Cherry Picks | shares compounds with TGFb inhibitor | HepG2 CAGA-GFP viability, ATP luminescence, 18 h; cells stimulated with TGF-beta, 500 pg/mL | Potency, µM (doses to about 46.1 µM), for the others: at the highest dose activity, negative = cytotoxicity, usual class: inhibitors | actives 27% (n = 1,600) | AID 720535, 2013; note: potency is the fitted concentration of half-maximal effect; % is set by controls: 0 for no effect and ±100 for the full control effect; nearly all actives have a fitted effect of over 70% in size
CCL64 TGFb inh: qHTS for Inhibitors of TGF-b: CCL64 Cells Orthogonal Assay for Cherry Picks; Potency, µM (titrated, usually from 46.1 µM), inactives show at the highest dose activity, negative = inhibition, actives largely listed as inhibitors; AID 720536, 2013; shares compounds with TGFb inhibitor; CCL64 CAGA-GFP reporter, TGF-b stimulated, GFP fluorescence, 18 h; actives 41% (n = 1,600); note: potency is the fitted concentration of half-maximal effect; nearly all actives have a fitted effect of over 65% in size
TGFb COP inh: qHTS for Inhibitors of TGF-b: Hit Validation in HepG2 Cells using COP promoter; actives 3% (n = 1,600); HepG2 COP-GFP TGF-b reporter, GFP fluorescence, 18 h; cells stimulated by added recombinant TGF-beta; Potency, µM (highest dose often 46.1 µM), without a hit: at the highest dose activity, negative = inhibition, actives largely listed as inhibitors; shares compounds with TGFb inhibitor; note: potency is the fitted concentration of half-maximal effect; nearly all actives have a fitted effect of over 70% in size
Starred values were filed as active, the others as inactive; i = inactive; ? = inconclusive; . = not tested or not shown. Unless noted, calls come from the whole dose curve; as a rule, active = well fitted curve in the direction sought with a large enough effect; inconclusive = small, poorly fitted or top-dose-only effect, or another doubt; inactive = no such curve, though single readings can be large; an effect the other way counts as inactive or inconclusive.

SMILES | TGFb inhibitor | uPA generation | HepG2 tox-1 | ATXN viability | Giardia kill | ATXN2 expr inh | TGFb confirm | HepG2 tox-2 | CCL64 TGFb inh | TGFb COP inh
CCOc1cc(/C=N/Nc2nc3ccccc3[nH]2)cc(Br)c1OCC(=O)N(C)C | 8.91µM* | -11.1% | 17.7% | ? | 2.9 | ? | 11.6µM* | ? | ? | 20.2%
COc1ccc(/C=C2\COc3ccccc3C2=O)cc1OC | 15.8µM* | -1.9% | 1.2% | i | 11.0 | 3.8% | ? | ? | 18.4µM* | 6.3%
O=C(c1cccc(F)c1F)N1CCOc2ccc(CN3CCN(Cc4ccccn4)CC3)cc2C1 | . | . | . | i | . | . | . | . | . | .
NCCCN(Cc1ccc(Cl)c(Cl)c1)c1ccccn1 | . | . | . | . | 3.7 | . | . | . | . | .
COc1cc(OC)c(/C=C/c2ccccn2)c(OC)c1 | -10.5% | . | -11.8% | . | . | . | . | . | . | .
CCS(=O)(=O)Nc1cc(C(=O)N2CCC[C@H]2CO)c2c(c1)nc(-c1ccccc1)n2C | . | . | . | i | . | . | . | . | . | .
OCc1ccc(-c2nn(Cc3ccccc3)c3ccccc23)o1 | 2.82µM* | 17.5% | -49.8% | ? | -10.5 | ? | 1.03µM* | 0.651µM* | ? | 4.9%
Cc1ccnc(Nc2nc(-c3sc(C)nc3C)cs2)c1 | 6.31µM* | -9.0% | 3.16µM* | ? | -10.1 | -23.9% | 9.2µM* | 7.31µM* | ? | -3.9%
O=c1[nH]c(=S)c2[nH]cnc2[nH]1 | -1.9% | . | -12.6% | . | -1.2 | . | . | . | . | .
CCOc1ccc(Cl)cc1-c1cc(C(=O)NCc2cc(C(F)(F)F)cc(C(F)(F)F)c2)[nH]n1 | 15.8µM* | . | -22.3% | ? | . | ? | 16.4µM* | ? | ? | 21.3%
Cc1cnc(-n2ncc(C(=O)NCC3COCCO3)c2C2CC2)nc1-c1cccs1 (stereo not drawn) | . | . | . | i | . | . | . | . | . | .
Cc1ccccc1CS(=O)(=O)c1nnc([C@H](CC(C)C)NC(=O)OC(C)(C)C)o1 | 5.01µM* | . | -90.4% | ? | 17.2 | ? | 3.66µM* | ? | 5.8µM* | ?
COc1ccc(S(=O)(=O)N2CCC(C(=O)N3CCc4ccccc4C3)CC2)cc1Cl | ? | 2.0% | -10.8% | i | 10.1 | 1.0% | ? | -25.7% | ? | 18.0%
COCCOC(=O)c1[nH]c2c(c1C)C(=O)CC(c1ccccc1)C2 (stereo not drawn) | 10µM* | -15.6% | 5.0% | ? | 3.7 | 7.6% | 7.31µM* | -6.9% | 6.51µM* | -18.7%
CCOc1ccc(CN2CCN(Cc3cc4ccccc4[nH]3)CC2CCO)cc1 (stereo not drawn) | ? | 14.0% | -1.5% | i | 15.0 | -27.6% | . | . | . | .
COc1ccc(C(=O)NC(=S)Nc2cccc(NC(=O)c3ccco3)c2)cc1[N+](=O)[O-] | 4.2% | -0.1% | -24.8% | ? | 11.4 | -11.0% | . | . | . | .
CC(C)(C)C1CCN2CCCC(c3ccc([N+](=O)[O-])cc3)(C1)C21OCCO1 (stereo not drawn) | . | . | . | i | . | -12.8% | . | . | . | .
O=C(COc1ccc(C(=O)c2ccccc2)cc1)NCc1ccc(F)cc1 | ? | -11.3% | 4.5% | ? | 0.4 | -22.1% | 9.2µM* | -14.0% | ? | -3.6%
CC1=C(C(=O)N(C(C)C)C(C)C)CC(CC(=O)NCc2cccc3ccccc23)C(=O)N1Cc1ccc(C(C)(C)C)cc1 (stereo not drawn) | 7.94µM* | . | -7.7% | ? | . | ? | 16.4µM* | ? | ? | 30.1%
O=C(NCc1cccnc1)[C@@H]1CC=C[C@@H]2CCN(C3CCCCC3)C(=O)[C@@H]21 | -21.6% | . | 3.7% | . | . | . | . | . | . | .
Cc1c(C(=O)NCC2(N3CCCCC3)CCCC2)cnn1-c1nccc(-c2ccccc2F)n1 | . | . | . | i | . | . | . | . | . | .
Cc1ncc2c(c1CNC(=O)c1ccc3c(c1)OCO3)CCN(C(=O)/C=C/c1ccccc1Cl)C2 | . | . | . | i | . | . | . | . | . | .
COCCN=C1N[C@@H](c2ccc(Br)cc2)C(C(=O)OC)=C(C)N1Cc1ccccc1 | 10µM* | -13.1% | -72.5% | ? | 0.9 | ? | ? | ? | ? | 61.8%
Cn1cnc([N+](=O)[O-])c1Sc1nc(N)nc2c1ncn2C1CC(O)C(CO)O1 (stereo not drawn) | 3.98µM* | -8.2% | -38.6% | ? | 7.1 | -35.0% | 4.11µM* | ? | 18.8% | 82.2%
Cc1cc(C)c2c(N)c3ccccc3nc2n1 | 11.2µM* | -12.7% | 9.7% | . | -4.0 | ? | 20.6µM* | 18.4µM* | 13µM* | 4.9%
O=S(=O)(NCC(Nc1ccccc1)c1ccccc1)c1ccc(Cl)cc1 (stereo not drawn) | 10µM* | -2.0% | -81.7% | ? | -9.8 | ? | ? | -4.8% | -1.0% | 5.7%
OCC1OC(n2ccc3c2ncn2ncnc32)C(O)C1O (stereo not drawn) | 5.01µM* | . | -64.2% | i | . | . | 1.84µM* | 0.517µM* | 4.5% | 24.0%
Cc1cccc(C)c1N(CC(=O)Nc1cc(Cl)ccc1Oc1ccccc1)S(C)(=O)=O | ? | -4.3% | 13.5% | i | -21.1 | -9.6% | ? | -16.8% | -24.5% | 1.3%

Screening data (PubChem BioAssay)
